Assay results taken from paper PMC12136788.
Where a chain is given by its changes, count along the chain named. In all, about 5,800 sequences were measured (“enrichment r”: median about 0.68, highest 2% from about 11 on). The full list was thinned out, with the highest values kept by preference.

T1: UNK ZnF1-6 (called full-length) (human, UniProt Q9C0B0 30-357)
T1 sequence: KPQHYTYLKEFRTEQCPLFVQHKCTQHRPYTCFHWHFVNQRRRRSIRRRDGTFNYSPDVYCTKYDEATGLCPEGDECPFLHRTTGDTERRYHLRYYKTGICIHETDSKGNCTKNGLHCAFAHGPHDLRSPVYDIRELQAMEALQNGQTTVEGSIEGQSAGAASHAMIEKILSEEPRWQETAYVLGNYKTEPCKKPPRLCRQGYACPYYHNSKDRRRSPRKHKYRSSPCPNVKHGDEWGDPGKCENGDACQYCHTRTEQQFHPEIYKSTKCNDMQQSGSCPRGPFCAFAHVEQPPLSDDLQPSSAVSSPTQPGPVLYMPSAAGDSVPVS

B1: chr12:122341087:122341188:-|CDS|ENSG00000130779|unk|FALSE|bound_elsewhere (ssRNA)
RNA: GGGAGUUCUACAGUCCGACGAUCAGAAUUUGCUGAACUAAAAACACAAAUAGAGAAAAUGAGACUAGAUUACCAACACGAAAUAGAAAAUUUGCAGAAUCAACAAGACUCUGAACGGGCUGCCCAUGCUAAAGAGAUGGAAGCCAACAGAGGAUUGAGCAUCA
B2: chr13:52036708:52036809:-|3pUTR|ENSG00000197168|unk|FALSE|unique (ssRNA)
RNA: GGGAGUUCUACAGUCCGACGAUCGUAGAACUUUUGAAUAUAGCCAUUAAUAUUUUUACUUUAAAGUUUCUAUUAAGAAAUCUUAGGCCGGGCAGUCUCAUCACUUUGGGAGGCCAAGGCAGGCAGAUCAUGAGGUCAGGAGUUCAACAGAGGAUUGAGCAUCA
B3: chr21:14371318:14371404:-|3pUTR|ENSG00000155304|msi1_unk|FALSE|overlapping (ssRNA)
RNA: GGGAGUUCUACAGUCCGACGAUCUAUGAAUAACAAUCUGAAGUCUUUUCAUAAAAAAAAUUAAUAAACUUUAGUUGUACAUUUAGCCAGUGUUAUUUGAAGUAUGUAACUUUUAAAAUAUUAAGUGUCUUGUAUGAUUAGAAUCAACAGAGGAUUGAGCAUCA
B4: chr10:11920118:11920232:-|3pUTR|ENSG00000151461|unk|FALSE|unique (ssRNA)
RNA: GGGAGUUCUACAGUCCGACGAUCGUAGUAUAUUUAGUCGGAGAGCACAUCUGUAUGCGACAACUUGAUUACAUCUUUUUUUCUAGCUAUUUUGCAUUUUUUCUUUUACCAUGUUUCAGUUUCUGCAUGUAGAUUUAAAUAAAACAACAGAGGAUUGAGCAUCA
B5: chr3:68976711:68977116:-|CDS|ENSG00000163378|control|control|control (ssRNA)
RNA: GGGAGUUCUACAGUCCGACGAUCCUUUUUAGGAAUACCAAAGUUUUCAACUUUUUCAGCUUUAGAAUUUGUAAAUAUUUUUGUAGAAUAUCAUAUGACUGUAAUUCCAGAGUGUUCCAACUUGUUUAUGAUAUAUUUGGGUAACAACAGAGGAUUGAGCAUCA
B6: chr13:52036708:52036809:-|3pUTR|ENSG00000197168|unk|total|mutant (ssRNA)
RNA: B2 RNA with U25C, A26C, U40C, A41C, U83C, A84C
B7: chr20:13714314:13714426:-|3pUTR|ENSG00000089048|unk|FALSE|unique (ssRNA)
RNA: GGGAGUUCUACAGUCCGACGAUCUUUUUCUAGCCAUAAAGGAUGGAAGUCAAGAACUUUUUGUUGUUUAGUCAUGUUAAGUAUAGUUUAUGAAAUUAACUUGUAAAUAAAAGUGUAAAAUAUUUUCAUUAUUUUGUAUAGCACCAACAGAGGAUUGAGCAUCA
B8: chr7:107202531:107202632:-|3pUTR|ENSG00000164597|msi1|total|mutant (ssRNA)
RNA: GGGAGUUCUACAGUCCGACGAUCUAUUCUGAGAACUCAUAAAUAAAAUUCAGCCAAGAUUAAUCAAUCAAUCAAUCAAUCAGCCGACGUCAGAGAUAAGCAACUUUUUUUUCCAUUUAUUUGAAAUAAUAUACAAGAAUACCGCAACAGAGGAUUGAGCAUCA
B9: chr12:39553730:39553837:-|3pUTR|ENSG00000173208|unk|FALSE|unique (ssRNA)
RNA: GGGAGUUCUACAGUCCGACGAUCGAAGUAUGUUAAGCUAAGCACAGAGAAAAAAAGGCAGCAAGACAUGUUUUAUAAGAUUUUAGCAUUAAGGAAGUAUAUGAUCUGACUUUUCAGAAGAAAAUAAACAAAUGCAUUAUGUAACAACAGAGGAUUGAGCAUCA
B10: ENSG00000070961:be:win_5751|3pUTR|ENSG00000070961|bound_else_gene|NA|bound_elsewhere_windowed (ssRNA)
RNA: GGGAGUUCUACAGUCCGACGAUCCUAAAAAUUGACCCUAUCAACUGGAGAGCCCACAAGGCAUAGGGAAUAGAGAAAAGGGAAAUGUUUUCAGUUUUCUUUUUUAUUUUGGUUAUGCUUAAAUAUGAAUGUAAUUACCAAAAGCAACAGAGGAUUGAGCAUCA
B11: chr6:152987361:152990084:-|three_prime_utr|ENSG00000112031|control|control|control (ssRNA)
RNA: GGGAGUUCUACAGUCCGACGAUCAGAUUAUCUACUGGAUGAACUUGUACAGUCAUUGAAGGAAUACGCCGAUUAUGAAUCUUUAGUAGAAAUUAUUUCCCAAAAAGUUUAAGUUGAUUUGUUAUUUAUAGACUUUCGUAGCUUCAACAGAGGAUUGAGCAUCA
B12: chr10:62806226:62806343:+|3pUTR|ENSG00000181915|unk|FALSE|unique (ssRNA)
RNA: GGGAGUUCUACAGUCCGACGAUCCUACCCCUUAGUUAAAUAGGGUUUAUUUUCCACUCAUGCCCUUAUGCCUUUUUUUCUUAUAGUUUUUUAACUUAUUGACUGUGCAUGACCCAGUGGUUUGAAUUGUUUUUAGUUCAAGUCCAACAGAGGAUUGAGCAUCA
B13: chr8:58582127:58582250:+|3pUTR|ENSG00000137575|unk|FALSE|bound_elsewhere (ssRNA)
RNA: GGGAGUUCUACAGUCCGACGAUCUUCAUAUUACUUUAGUUCUAUAGCAUACUUGCAUCUUUAACAUGCUAUCAUAGUACAUUUAGAAUGAUUGCCUUUGAUUUUUUUUUUAAAUUCUGUGUGUGUGUGUGUAAAAUGCCAAUUCAACAGAGGAUUGAGCAUCA
B14: chr1:3780741:3780842:-|3pUTR|ENSG00000130764|unk|total|mutant (ssRNA)
RNA: GGGAGUUCUACAGUCCGACGAUCCCAAGCCGCUGGGACUACAGGUGUGUGCCACUAAGCUCAGCUAAUUUUUGUAUUUUCCGCCGAGACGGGGUUUCACCAUUUUGACCAGGAUGGUCUUGAUCUCUUGACCUCAUGAUCUGUCAACAGAGGAUUGAGCAUCA
B15: chr20:45898604:45898705:+|3pUTR|ENSG00000064601|unk|total|mutant (ssRNA)
RNA: GGGAGUUCUACAGUCCGACGAUCAGAGCCCUGUACAUCCCAGACUGGGCCCAGGGUCUCCCACCGACAGCCUGGGGGCAAGUCCGCACUUUAUUCCCGCAGCAGUUCCUGAAUGGGGUGGCCUGGCCCCUUCUCUGCUUAAAGCAACAGAGGAUUGAGCAUCA
B16: chr17:47844907:47847298:-|three_prime_utr|ENSG00000189120|control|control|control (ssRNA)
RNA: GGGAGUUCUACAGUCCGACGAUCAAGGUGCGUAUUUAUUCAGGGAGGAGGAAAAGUGGUGCAGGGACAGGGAGAUGGGGCGCUAGGGGUUCUUAGUCUCUGGGGCUACUAGGCAGGAUGAAUUUGACUGGGUCGGUAGGAGCUCAACAGAGGAUUGAGCAUCA
B17: ENSG00000198589:be:win_9001|3pUTR|ENSG00000198589|bound_else_gene|NA|bound_elsewhere_windowed (ssRNA)
RNA: GGGAGUUCUACAGUCCGACGAUCUUCUUCAGCACUAAUAUUUCUGGGAUUUAAAUAGUAAUGUUUAAAUUAUGGUAAAUGUAAUUUAAAACAUCUCAAUUAAGUCUGUCUAUCAAUAUUGUUCUUCAAGCAUGUUUUAGACCUCAACAGAGGAUUGAGCAUCA
B18: chr8:23843870:23844003:-|3pUTR|ENSG00000159167|msi1|FALSE|unique (ssRNA)
RNA: GGGAGUUCUACAGUCCGACGAUCAAUUCCAGAGGACUCUGCUUAAACAAAGCAGUAUAUAAUAACUUUAUUGCAUAUAGAUUUAGUUUUGUAACUUAGCUUUAUUUUUCUUUUCCUGGGAAUGGAAUAACUAUCUCACUUCCACAACAGAGGAUUGAGCAUCA
B19: ENSG00000070961:be:win_6051|3pUTR|ENSG00000070961|bound_else_gene|NA|bound_elsewhere_windowed (ssRNA)
RNA: GGGAGUUCUACAGUCCGACGAUCCAGAAAUUUCCAGAGCAUUAUGUAGGUAGAAAAAAAUGCAAGCAAGCUGUUAAAGAUCUUGGAUCCCAUUAUAUAGUAUGUAUAGCUGAAAUCUGUAAUUCAAUCACUUUUUCUCUUUUACAACAGAGGAUUGAGCAUCA
B20: chr17:67340809:67340863:-|CDS_3pUTR|ENSG00000197170|msi1_unk|FALSE|overlapping (ssRNA)
RNA: GGGAGUUCUACAGUCCGACGAUCACAAAACUACGCAUCUCAUAGCCAAAGAGGAGAUGAUACAUAAUCUACAAUAAGGGUCUUAGUGCUUUAGAAAAAAGUUAAAAUUGGAAGUCAUUAAAAAAAGACUGUUAUAAUGGUGUACAACAGAGGAUUGAGCAUCA
B21: ENSG00000070961:be:win_251|CDS|ENSG00000070961|bound_else_gene|NA|bound_elsewhere_windowed (ssRNA)
RNA: GGGAGUUCUACAGUCCGACGAUCUGUUUGGAAAGAAUUUUAUACCUCCUAAAAAGCCAAAAACCUUUCUUCAAUUAGUAUGGGAAGCAUUACAAGAUGUCACUUUAAUUAUAUUAGAAAUUGCAGCCAUAGUAUCAUUGGGCCCAACAGAGGAUUGAGCAUCA
B22: chr5:134606522:134606623:-|3pUTR|ENSG00000152700|msi1_unk|total|mutant (ssRNA)
RNA: GGGAGUUCUACAGUCCGACGAUCAACUAUAAACCAUAUUUAAAAGCUCAUCAUGUUAAAUUUUUUAUGUACUUUUCUGGAACCCGUUUUUAAAUUUCCGAUUAUAUGUCCACCUAUCUUAAGUGUACAGUUAAUAAUCCGCUUCAACAGAGGAUUGAGCAUCA
B23: chr9:14618660:14618761:-|3pUTR|ENSG00000175893|msi1|FALSE|unique (ssRNA)
RNA: GGGAGUUCUACAGUCCGACGAUCUUAGCUUUCCACAGGGAUUUCUUGAAAUGCUUUUGUUAUUAAACUCAAAAGGCAGUGAUUAGGAUGAAAUAAUUGUACAUAAUUUAUUUUAGUACUGACAGUGUUACAGAUUCUAAUUUACAACAGAGGAUUGAGCAUCA
B24: chr6:142752714:142752806:-|3pUTR|ENSG00000010818|msi1_unk|FALSE|overlapping (ssRNA)
RNA: GGGAGUUCUACAGUCCGACGAUCUUUUCUUUACUUUGCUUAUAUUCUUAUAAGCAUUUUUUAGCAGUAAUUUGUACAUAUUUUAGAAUUUGUGUAUCUGCUUUGUAAUAAAUGUAAUUUCUUUCCUUUUUUGGACACUUGGAUCAACAGAGGAUUGAGCAUCA
B25: ENSG00000070961:be:win_6101|3pUTR|ENSG00000070961|bound_else_gene|NA|bound_elsewhere_windowed (ssRNA)
RNA: GGGAGUUCUACAGUCCGACGAUCUAAAGAUCUUGGAUCCCAUUAUAUAGUAUGUAUAGCUGAAAUCUGUAAUUCAAUCACUUUUUCUCUUUUAUCCUCUAACCAAAAAAUUGUUUAAUUUUGCAUCCCAAAUGUUUUUAAUCUCAACAGAGGAUUGAGCAUCA
B26: chr5:134606522:134606623:-|3pUTR|ENSG00000152700|msi1_unk|FALSE|overlapping (ssRNA)
RNA: B22 RNA with C83U, C84A, C97U, C98A, C138U, C139A
B27: chr4:110049619:110049852:-|3pUTR|ENSG00000170522|msi1|FALSE|unique (ssRNA)
RNA: GGGAGUUCUACAGUCCGACGAUCUUGUUCAAUGUGACAUAAUAGUAUUAUAAUUGGUUAAGUAGCUUAAUGAUUAGGCAAACUAGAUGAAAAGAUUAGGGGCUUCCACACUGCAUAGAUUACACGCACAUAGCCACGCAUACACAACAGAGGAUUGAGCAUCA
B28: chr3:167478683:167478996:-|three_prime_utr|ENSG00000174776|control|control|control (ssRNA)
RNA: GGGAGUUCUACAGUCCGACGAUCCUGCCUUUUAUUUUAUUUUAUAUUUAAACUUCAGGAAGUUUUCUCUUCAUGGGAUAAUUUAGUACUGCUUUUAUCUAUCAUCUGUCAAUUUCUCUGUAUUCUUAAUAAAAUAAAUAUUGACAACAGAGGAUUGAGCAUCA

These binders were tested against T1, UNK ZnF1-6 (called full-length) (assay: nsRBNS (natural sequence RNA bind-n-seq); RBNS binding buffer (assumed for nsRBNS): 25 mM Tris pH 7.5, 150 mM KCl, 3 mM MgCl2, 0.01% Triton X-100, 500 ug/ml BSA, 20 U/ml SUPERase-In, 4 C; UNK is unkempt and MSI1 is Musashi-1; names of the RNAs are library labels; protein concentration not given here; high values mean tight binding).

| Binder | binding signal [enrichment R] |
| --- | --- |
| B1 | 8.87 |
| B2 | 21 |
| B3 | 1.48 |
| B4 | 21.9 |
| B5 | 9.89 |
| B6 | 2.85 |
| B7 | 62.3 |
| B8 | 1.94 |
| B9 | 0.997 |
| B10 | 0.412 |
| B11 | 1.84 |
| B12 | 15.8 |
| B13 | 5 |
| B14 | 0.591 |
| B15 | 1.01 |
| B16 | 1.32 |
| B17 | 0.446 |
| B18 | 13.9 |
| B19 | 3.07 |
| B20 | 0.932 |
| B21 | 5.79 |
| B22 | 2.06 |
| B23 | 0.961 |
| B24 | 2.11 |
| B25 | 39 |
| B26 | 25.7 |
| B27 | 14.6 |
| B28 | 2.14 |
